Rows were chosen to be rich in hits. Some 3.6% of all compounds tested hit in one or more screens of this group.
mHTT-CaM PPI inh – disrupts binding of mutant huntingtin to calmodulin; AlphaScreen His-mHTT/GST-CaM binding, luminescence; P42858; 190,000 tested, 3.6% active; AID 1671202; inhibition, % at 15 µM;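 also: 0% = both proteins with DMSO and 100% = one protein alone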
Pf apPOL inh – Pf-apPOL DNA polymerase inhibition; Recombinant Pf-apPOL, molecular beacon fluorescence, 1.5 h; inhibition, % at 10 µM; 210,000 tested, 0.25% active; AID 1794808
An asterisk follows results filed as active; i = inactive; x = no result shown. Rule as the data show it: active = inhibition above about 50%; inactive = the rest.

SMILES | mHTT-CaM PPI inh | Pf apPOL inh
Cc1cc[n+](C2C(c3ccc(Br)cc3)C(C#N)=C(S)NC2(O)C2CC2)cc1 (configuration not stated) | 89.0* | -7.1
NS(=O)(=O)c1ccc(NC(NC(=O)c2cccc([N+](=O)[O-])c2)C(Cl)(Cl)Cl)cc1 (configuration not stated) | 29.0 | -4.4
CCOC(=O)N1CCN(c2cc(N3CCCCCC3)c(F)cc2[N+](=O)[O-])CC1 | 10.6 | 9.7
Cn1ccc2c(N3CCCC3)cc3c(c21)C1CCC3O1 (configuration not stated) | 39.3 | -3.1
O=C(Nc1cccc(C(F)(F)F)c1)c1ccc(N2C(=O)c3ccccc3C2=O)cc1 | 2.0 | -1.3
Cc1ccc(C2CC=CCC2[N+](=O)[O-])cc1 (configuration not stated) | x | -2.9
COc1ccc(-n2ccnc2SCC(=O)Nc2ccc(Cl)c(Cl)c2)cc1 | 42.0 | -3.1
CCOc1ccc(-c2csc(Nc3ccc(F)cc3)n2)cc1[N+](=O)[O-] | 90.6* | 0.4
NS(=O)(=O)c1ccc(NC(=O)CC(CC(=O)O)c2ccccc2)cc1 (configuration not stated) | x | 3.5
Cc1ccc(Cl)c(NC(=O)C2CCc3nc(N4CCOCC4)ncc3C2)c1 (configuration not stated) | -2.5 | -4.6
COc1ccc2nc(SCC(=O)Nc3ccc(O)c(C(=O)O)c3)[nH]c2c1 | 3.0 | -5.0
Cc1cccc(Nc2nccc(C3CCCN(C(=O)c4ccco4)C3)n2)c1 (configuration not stated) | 76.7* | -0.1
CC1=NN(c2ccccc2)C(=O)/C1=C/C=C/c1ccccc1 | 71.0* | -1.6
Cc1ccc(C2CC(c3ccc(Cl)cc3)n3nnnc3N2)cc1 (configuration not stated) | 54.0* | 3.5
CN(C)C1=NS(=O)(=O)c2ccccc21 | -2.5 | -2.0
CC1=CC(=O)C(C(C)C)=C/C1=N\OC(=O)c1ccc(C(C)(C)C)cc1 | i | -5.4
NC12CC3CC(C1)CC(N)(C3)C2 | -1.2 | -2.0
COc1cccc(N2C(=O)CSC23CCN(C(=O)C(C)Cl)CC3)c1 (configuration not stated) | 0.5 | 0.1
COc1ccc(OC)c(Nc2ncc3c(n2)CCN(Cc2ccccc2OC)C3)c1 | 59.4* | -2.5
O=[N+]([O-])c1ccccc1S(=O)(=O)Nc1ccc(Nc2ccccc2)cc1 | 90.4* | -5.8
COc1cc(C(CCN2CCCC(C)C2)c2c(OC)cc(OC)c3c(-c4ccccc4)cc(=O)oc23)cc(OC)c1OC (configuration not stated) | 87.2* | -9.0
Cc1ccc(C(=O)Nc2c3c(nn2-c2ccc(C)cc2C)CSC3)cc1 | 32.0 | -7.7
OC(CN1CCNCC1)Cn1c2ccccc2c2ccccc21 (configuration not stated) | 1.0 | 3.3
O=C1NN(c2ccccc2)C(=O)/C1=C/C=C/c1ccccc1Cl | 5.0 | 11.6
CCOC(=O)C1CCN(c2nc(-c3ccc(C)cc3)nnc2C)CC1 | 14.9 | -2.7
SMILES | mHTT-CaM PPI inh | Pf apPOL inh
O=C(NC(Nc1ccc(Cl)cc1)C(Cl)(Cl)Cl)c1ccco1 (configuration not stated) | 3.0 | 4.4
O=C(Nc1ccc(S(=O)(=O)N2CCc3ccccc32)cc1)c1ccccc1Br | 5.0 | 0.6
CCN(CCCNS(=O)(=O)c1ccc(Cl)s1)c1cccc(C)c1 | 65.0* | -2.9
COc1ccc(N2C=C(C#N)S(=O)(=O)c3ccc(C)cc32)cc1OC | -6.0 | -3.8
O=C(c1ccsc1)N1CCC(Cc2nnc(-c3ccccc3)o2)CC1 | 9.0 | -2.6
Cc1cccc(C(=O)N=c2sccn2Cc2ccccc2C(=O)N2CCCC2)c1 | 14.6 | 0.0
CC1(C)CCN2CCC(C)(C)c3c(O)ccc1c32 | 70.6* | -3.8
CC1C(c2ccc3ccccc3n2)=CNc2ccccc21 (configuration not stated) | 91.0* | -0.6
O=C(NC(NCCc1ccccc1)C(Cl)(Cl)Cl)c1ccco1 (configuration not stated) | -10.0 | -0.9
Nc1c2c(-c3ccc(F)cc3)nc(N3CCCC3)nc2nn1-c1cccc(F)c1 | 11.2 | -3.6
CCc1ccc(-n2[nH]c(=O)c(C=c3c(C)c(C#N)c4nc5ccccc5n4c3=O)c2O)cc1 | 57.0* | 5.6
Cc1[nH]c2ccccc2c1C(C[N+](=O)[O-])c1ccc(F)cc1 (configuration not stated) | 54.0* | -5.8

High-throughput results from PubChem BioAssay.
